Compound activity (PubChem BioAssay)
LEDGF integ inh – blockers of LEDGF/p75-dependent integrase strand transfer – biochemical, TR-FRET, high throughput, primary screen; HIV-1 integrase (with human LEDGF/p75); TR-FRET IN-LEDGF/p75 DNA integration, Eu/Cy5; inhibition, % at 3.7 µM; 370,000 tested, 0.64% active; AID 743269, 2014;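 active = inhibition above the screen-wide mean plus 3 SD, cut at about 13% in these data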;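 note: signal is the Cy5 over europium emission ratio at 671 and 618 nm; 0% = plate median of compound wells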
ABHD5-PLIN5 inh – ABHD5-PLIN5 interaction inhibitors, primary screen, cell lysate, split luciferase complementation, luminescence | inhibition, % at 4 µM | Perilipin-5 (Homo sapiens) + 1-acylglycerol-3-phosphate O-acyltransferase ABHD5 (Homo … | Split G. princeps luciferase complementation, 4 h | 360,000 tested, 0.78% active;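 active = inhibition above the mean inhibition across every tested compound plus 3 SD, cut at about 22% in these data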;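 note: 0% = DMSO only wells and the 100% control is not disclosed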
Target sequence (Q00G26 whole entry, looked up): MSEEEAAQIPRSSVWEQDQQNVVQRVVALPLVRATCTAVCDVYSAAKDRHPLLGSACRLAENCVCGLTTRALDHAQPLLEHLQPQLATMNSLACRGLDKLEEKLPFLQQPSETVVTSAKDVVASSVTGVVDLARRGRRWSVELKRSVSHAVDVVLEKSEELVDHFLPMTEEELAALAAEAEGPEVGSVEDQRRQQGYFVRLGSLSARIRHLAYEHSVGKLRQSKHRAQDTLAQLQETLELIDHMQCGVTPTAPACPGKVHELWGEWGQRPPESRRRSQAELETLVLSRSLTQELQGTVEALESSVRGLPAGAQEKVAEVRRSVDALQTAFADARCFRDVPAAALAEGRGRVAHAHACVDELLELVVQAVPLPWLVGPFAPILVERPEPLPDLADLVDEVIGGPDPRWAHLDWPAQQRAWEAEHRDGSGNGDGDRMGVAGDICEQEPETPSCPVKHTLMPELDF
Target sequence (Q8WTS1 whole entry, looked up): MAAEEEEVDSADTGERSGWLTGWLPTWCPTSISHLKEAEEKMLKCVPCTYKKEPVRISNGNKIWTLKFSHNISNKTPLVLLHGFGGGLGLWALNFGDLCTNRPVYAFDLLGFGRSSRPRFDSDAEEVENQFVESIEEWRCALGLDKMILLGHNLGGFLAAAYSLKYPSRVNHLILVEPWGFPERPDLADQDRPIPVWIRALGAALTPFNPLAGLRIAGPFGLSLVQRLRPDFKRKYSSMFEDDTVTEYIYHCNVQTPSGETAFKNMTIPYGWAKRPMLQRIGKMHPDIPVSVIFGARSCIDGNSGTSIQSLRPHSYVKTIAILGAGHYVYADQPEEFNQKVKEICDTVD
MBD2 DNA inh – inhibitors of MBD2 binding to methylated DNA, primary screen, biochemical, TR-FRET, DNA-binding domain, human; MBD2 binding to methylated oligonucleotide; Methyl-CpG-binding domain protein 2 (Homo sapiens), Q9UBB5; inhibition, % at 4.4 µM; 370,000 tested, 0.31% active; AID 686964, 2013; in the data active = inhibition above about 13%
PRMT1 FP inh – PRMT1 methyltransferase inhibitors, primary screen, biochemical, fluorescence polarization. 370,000 tested, 1.3% active. Protein arginine N-methyltransferase 1 (Homo sapiens), Q99873. recombinant PRMT1, activity-based probe fluorescence polarization. AID 652257, 2013. inhibition, % at 2.79 µM;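 active = inhibition above about 21% made by adding two undisclosed values, limit read from the data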
UHRF1 MBD2 ctr – UHRF1 methylated DNA binding inhibitors, primary screen, counter-screen for MBD2 inhibitor project, biochemical, TR-FRET, human UHRF1, single concentration. UHRF1 binding to methylated oligo. inhibition, % at 4.4 µM. 370,000 tested, 0.75% active. AID 687016, 2013;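 note: UHRF1 SRA domain binding a hemimethylated CpG hairpin DNA probe; 0% = median of test compound wells and 100% = reference inhibitor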
rCAG binder – binders of r(CAG) RNA repeats, primary screen, biochemical, fluorescence; r(CAG) RNA repeat, TO-PRO-1 dye displacement fluorescence; inhibition, % at 3 µM; AID 651821, 2012; 370,000 tested, 1.3% active;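 active = inhibition above the plate cutoff, the mean of all test compounds on that plate plus 3 SD, cut at about 35% in these data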;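 note: 0% = DMSO alone and 100% = 100 µM mitoxantrone as full dye displacement; higher means more dye released from RNA so lower well fluorescence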
UHRF1 DNA bind – UHRF1 methylated DNA binding inhibitors, counter-screen for MBD2 inhibitor project, biochemical, TR-FRET, human UHRF1; shares compounds with MBD2 DNA inh; UHRF1 binding to methylated oligonucleotide; inhibition, % at 4.4 µM; 1,000 tested, 25% active;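 note: UHRF1 SRA domain binding a labeled hemimethylated CpG hairpin DNA; 0% = vehicle only and 100% = reference inhibitor with vehicle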
MBD2 DBD conf – inhibitors of MBD2 binding to methylated DNA, confirmation, biochemical, TR-FRET, DNA-binding domain, human; shares compounds with MBD2 DNA inh; TR-FRET MBD2-DBD binding to methylated oligonucleotide; inhibition, % at 4.4 µM; 1,000 tested, 26% active; in the data active = inhibition above about 14%
The depositor's hits bear a star. The list is not random: actives were taken first. Their share in the collection is about 4.1%. Cut-off read from the data, not from the text of the source, unless noted: active = inhibition above about 21%; inactive = the rest.

For C[C@@H](/C=C/C(=O)OC(C)(C)C)Sc1ccc(C(C)(C)C)cc1 the results were LEDGF integ inh 3, MBD2 DNA inh 18*, PRMT1 FP inh 2, UHRF1 MBD2 ctr -3, rCAG binder 0, UHRF1 DNA bind 8 and MBD2 DBD conf 2.
For C[N+]1(CC(=O)NNc2c3ccccc3nc3ccccc23)CCOCC1 the results were LEDGF integ inh 1, MBD2 DNA inh 40*, PRMT1 FP inh -7, UHRF1 MBD2 ctr 29*, rCAG binder 5, UHRF1 DNA bind 34* and MBD2 DBD conf 31*.
`O=[N+]([O-])c1cc(Br)ccc1NS(=O)(=O)c1ccccc1` gave LEDGF integ inh -3, ABHD5-PLIN5 inh 7, MBD2 DNA inh 5, PRMT1 FP inh 1, UHRF1 MBD2 ctr 0 and rCAG binder 13.
O=C(NNC(=O)c1cccc2ccccc12)c1ccc(Cl)c(Cl)c1 was read as LEDGF integ inh 0, ABHD5-PLIN5 inh -3, MBD2 DNA inh 66*, PRMT1 FP inh -8, UHRF1 MBD2 ctr -2, rCAG binder 1, UHRF1 DNA bind 2 and MBD2 DBD conf 0.
Cc1ccccc1Cn1cc(COC(=O)N(C)Cc2ccccc2)nn1 was read as LEDGF integ inh -2, MBD2 DNA inh 6, PRMT1 FP inh -1, UHRF1 MBD2 ctr 1 and rCAG binder 1.
CCNC(=O)Nc1ccc2c(c1)C(=O)N(C)[C@H]1CC[C@@H](CC(=O)NCCN3CCCC3)O[C@@H]1CO2 was read as LEDGF integ inh 2, MBD2 DNA inh 1, PRMT1 FP inh -2, UHRF1 MBD2 ctr 1 and rCAG binder 3.
COc1cc(C(O)c2nc(-c3ccccc3)cs2)ccc1F (centres undefined) was read as LEDGF integ inh 3, ABHD5-PLIN5 inh 3, MBD2 DNA inh 14*, PRMT1 FP inh 0, UHRF1 MBD2 ctr -2, rCAG binder -1, UHRF1 DNA bind 1 and MBD2 DBD conf 4.
Cc1ccc(-c2nnc(-c3ccccc3S(=O)(=O)Cc3ccc(Cl)cc3)o2)cc1 was read as LEDGF integ inh 2, ABHD5-PLIN5 inh -4, MBD2 DNA inh 9, PRMT1 FP inh 0, UHRF1 MBD2 ctr 5 and rCAG binder 5.
For Cc1c(C(=O)Nc2cccc(F)c2)cnn1-c1ccccc1 the results were LEDGF integ inh -1, ABHD5-PLIN5 inh -13, MBD2 DNA inh 13*, PRMT1 FP inh 2, UHRF1 MBD2 ctr 0, rCAG binder -3, UHRF1 DNA bind 7 and MBD2 DBD conf 4.
For O=C(NCc1ccccc1)[C@H]1CCCN1C(=O)[C@H]1CCCN1C(=O)c1ccc(F)cc1F the results were LEDGF integ inh 1, MBD2 DNA inh 1, PRMT1 FP inh 1, UHRF1 MBD2 ctr 2 and rCAG binder 2.
For COc1cc(NC(=O)c2ccc(OC)c([N+](=O)[O-])c2)ccc1NC(=O)c1ccco1 the results were LEDGF integ inh 1, ABHD5-PLIN5 inh 8, MBD2 DNA inh 18*, PRMT1 FP inh -3, UHRF1 MBD2 ctr -3, rCAG binder 14, UHRF1 DNA bind 8 and MBD2 DBD conf 2.
CCCCN1CC[C@H](C)Oc2cc(Br)ccc2S1(=O)=O was read as LEDGF integ inh 6, MBD2 DNA inh 0, PRMT1 FP inh -6, UHRF1 MBD2 ctr 2 and rCAG binder 1.
`COC(=O)C1=C(C)N(Cc2ccccc2C(F)(F)F)C(=NCC2CC2)NC1c1cccc(F)c1` (centres undefined) gave LEDGF integ inh 6, MBD2 DNA inh 2, PRMT1 FP inh -3, UHRF1 MBD2 ctr -3 and rCAG binder 4.
CCc1nc2c(OCc3cccc(OC)c3)cccn2c1N(C)C(=O)c1ccccc1F was read as LEDGF integ inh -2, ABHD5-PLIN5 inh 4, MBD2 DNA inh 26*, PRMT1 FP inh 7, UHRF1 MBD2 ctr -2, rCAG binder 2, UHRF1 DNA bind 3 and MBD2 DBD conf 1.
`NC(=S)N=Nc1c(O)cc(O)c2[nH]c(=O)ccc12` gave LEDGF integ inh 30*, ABHD5-PLIN5 inh 29*, MBD2 DNA inh 15*, PRMT1 FP inh 70*, UHRF1 MBD2 ctr 42*, rCAG binder 28, UHRF1 DNA bind 17 and MBD2 DBD conf 10.
Screening COc1ccc(-n2c(SCC(=O)C(C)(C)C)nc3c(sc(=S)n3-c3ccccc3)c2=O)c(OC)c1 returned LEDGF integ inh -2, ABHD5-PLIN5 inh 0, MBD2 DNA inh -2, PRMT1 FP inh 0, UHRF1 MBD2 ctr -1 and rCAG binder 11.
Cc1cc(C)n2cc(CSCc3ccco3)nc2n1 was read as LEDGF integ inh 1, ABHD5-PLIN5 inh 2, MBD2 DNA inh -1, PRMT1 FP inh 3, UHRF1 MBD2 ctr -3 and rCAG binder 2.
For COc1ccc(-c2nc3ccccc3nc2-c2ccc(OC)cc2)cc1 the results were LEDGF integ inh 1, ABHD5-PLIN5 inh 1, MBD2 DNA inh 1, PRMT1 FP inh -1, UHRF1 MBD2 ctr -2 and rCAG binder -2.
Screening Cc1ccc(CC(=O)Nc2cccc(C)n2)cc1 returned LEDGF integ inh 4, ABHD5-PLIN5 inh 2, MBD2 DNA inh 15*, PRMT1 FP inh 4, UHRF1 MBD2 ctr 20, rCAG binder -3, UHRF1 DNA bind 6 and MBD2 DBD conf 3.
For CC(C)Oc1ccc(C(CCNCc2ccc(O)cc2)c2ccccc2)cc1 (centres undefined) the results were LEDGF integ inh -3, ABHD5-PLIN5 inh 4, MBD2 DNA inh 65*, PRMT1 FP inh 0, UHRF1 MBD2 ctr -2, rCAG binder 12, UHRF1 DNA bind 3 and MBD2 DBD conf 6.
`O=C(Nc1nnc(CCc2ccccc2)s1)c1ccccc1` gave LEDGF integ inh -3, ABHD5-PLIN5 inh -11, MBD2 DNA inh 6, PRMT1 FP inh 0, UHRF1 MBD2 ctr 1 and rCAG binder 0.
`Cc1cc(C=O)c(C)n1-c1cc(C(=O)O)cc(C(=O)O)c1` gave LEDGF integ inh 13, ABHD5-PLIN5 inh 5, MBD2 DNA inh 14*, PRMT1 FP inh 6, UHRF1 MBD2 ctr 49*, rCAG binder 1, UHRF1 DNA bind 39* and MBD2 DBD conf 11.
